Compound activity (PubChem)
ALDH1A1 inh = qHTS Assay for Inhibitors of Aldehyde Dehydrogenase 1 (ALDH1A1) | Purified ALDH1A1, NADH fluorescence, propionaldehyde substrate | AID 1030, 2008 | 220,000 compounds, 7.3% hits | Aldehyde dehydrogenase 1A1 (Homo sapiens), P00352 | Potency, µM (titrated, usually from 75.3 µM), actives largely listed as inhibitors; active means well fitted inhibition curve with a large enough effect, not every such curve was filed as active; inconclusive means small, poorly fitted or top-dose-only effect, or another doubt; inactive means no such curve, though single readings can be large or run the other way
Target sequence (P00352 whole entry, looked up): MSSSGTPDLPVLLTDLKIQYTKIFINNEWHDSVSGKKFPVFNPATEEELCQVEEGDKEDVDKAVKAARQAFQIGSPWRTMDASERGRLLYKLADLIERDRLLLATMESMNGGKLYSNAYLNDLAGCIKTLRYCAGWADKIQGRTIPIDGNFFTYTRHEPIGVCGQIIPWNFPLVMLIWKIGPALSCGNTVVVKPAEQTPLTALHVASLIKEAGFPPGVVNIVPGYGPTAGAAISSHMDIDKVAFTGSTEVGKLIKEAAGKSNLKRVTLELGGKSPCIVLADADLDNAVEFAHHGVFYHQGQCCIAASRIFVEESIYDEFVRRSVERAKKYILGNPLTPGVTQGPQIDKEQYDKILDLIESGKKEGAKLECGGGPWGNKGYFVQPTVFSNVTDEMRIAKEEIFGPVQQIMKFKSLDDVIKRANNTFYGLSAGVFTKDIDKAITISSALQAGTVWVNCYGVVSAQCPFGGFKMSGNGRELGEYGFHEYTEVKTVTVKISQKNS
HPGD inh = qHTS Assay for Inhibitors of HPGD (15-Hydroxyprostaglandin Dehydrogenase) | 15-hydroxyprostaglandin dehydrogenase [NAD(+)] (Homo sapiens), P15428 | purified HPGD, NADH fluorescence kinetic, PGE2 substrate | Potency, µM, most hits filed as inhibitors | 150,000 compounds, 4.3% hits | AID 894, 2007; active means well fitted inhibition curve with a large enough effect, not every such curve was filed as active; inconclusive means small, poorly fitted or top-dose-only effect, or another doubt; inactive means no such curve, though single readings can be large or run the other way
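NADH formation kinetics: reaction with 30 uM PGE2 and 1 mM NAD+ (final), 20 nM enzyme, Tris-HCl pH 8 with Tween 20, after 15 min compound preincubation at room temperature. Fluorescence change, last versus first of five reads.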
IMPase inh = qHTS Assay for Identifying the Cell-Membrane Permeable IMPase Inhibitors; 120,000 tested, under 10 active; CHO-M1 cells, IP1 accumulation, HTRF TR-FRET ratio; AID 901, 2007; Inositol monophosphatase 1 (Rattus norvegicus), P97697; inhibition (IP1 accumulation), % at 46.1 µM; active means well fitted curve in the direction sought with a large enough effect in the signal ratio, not every such curve was filed as active; inconclusive means small, poorly fitted or top-dose-only effect, or a change in a side signal; inactive means no such curve, though single readings can be large or run the other way; the % refers to the signal ratio;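 further: cells stimulated with carbachol in lithium chloride buffer; higher means more IMPase inhibition seen as more IP1 and lower FRET ratio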
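The IP-One HTRF competitive assay in carbachol-stimulated CHO-M1 cells quantifies cellular IP1. Compounds spanned up to 46 uM final, and activity is expressed as AC50 from concentration-response fits of the ratio and donor data.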
PNC inhibitor = High Content Assay for Compounds that inhibit the Assembly of the Perinucleolar Compartment. PC3M PTB-GFP, PNC prevalence imaging, 16 h; stronger effect = lower value. activity change (PNC), negative = inhibition, % at 10 µM. 140,000 compounds, 3.1% hits. AID 2417, 2010;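 active means readout at or below -70, meaning at least 70% loss of cells showing the perinucleolar compartment, a nuclear body marking cancer cells; inconclusive means readout between -30 and a set limit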
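PC3M cells stably expressing PTB-GFP, 750–1000 cells/well, treated 16 h at 37 °C with compound (23 nl of library stock), in duplicate. After paraformaldehyde fixation and Hoechst stain, imaged at 20x; PNC prevalence scored by image analysis.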
IMPase Li inh = qHTS Assay for Identifying the Cell-Membrane Permeable IMPase Inhibitors: Potentiation with Lithium | Potency, µM (highest dose often 59.4 µM), most hits filed as inhibitors | 210,000 compounds, 0.35% hits | CHO-M1 cells, IP1 TR-FRET (IP-One), carbachol + lithium | AID 1457, 2008;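 further: IP1 builds up when IMPase is blocked and the TR-FRET signal falls; nearly all actives have a fitted effect of over 50% in size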
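CHO-M1, 2000 cells/well, 16–30 h culture; cpd + low Li+, 30 min 37C; lysis with d2-IP1/Eu-anti-IP1 Ab, 10 min RT; TR-FRET 665/620 ratio and 620 channel; AC50 via Hill.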
12-hLO inh = qHTS Assay for Inhibitors of 12-hLO (12-human lipoxygenase); 150,000 compounds, 0.12% hits; purified 12-hLO, xylenol orange hydroperoxide absorbance; AID 1452, 2008; Polyunsaturated fatty acid lipoxygenase ALOX12 (Homo sapiens), P18054; Potency, µM (highest dose often 57.1 µM), usual class: inhibitors; further: nearly all actives have a fitted effect of over 55% in size
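150 nM 12hLO, 25 mM Hepes pH 7.0 + 0.01% Triton X-100; cpd preinc 15 min RT; 40 uM arachidonic acid, 30 min RT; Fe-XO 30 min; A573/A405 ratio as read-out.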
Large screens that a line does not name were inactive. Compounds with a hit are over-represented: about 11% of the library has one in this group of screens. Unless noted, the call rests on the fitted dose curve; in most records, active means well fitted curve in the direction sought with a large enough effect; inconclusive means small, poorly fitted or top-dose-only effect, or another doubt; inactive means no such curve, though single readings can be large; an effect the other way counts as inactive or inconclusive.

Cc1c(C(=O)OC(C)C)sc(NC(=O)C2CCCO2)c1C(=O)OC(C)C (stereo unspecified)	none
COc1ccc(NC(=O)C(c2cc3c(cc2[N+](=O)[O-])OCO3)N2CCN(C=O)CC2)cc1 (stereo unspecified)	ALDH1A1 inh inconclusive, PNC inhibitor inconclusive (no result: IMPase inh)
Cc1cccc(C(=O)Oc2csc(=S)n2C(=O)c2cccc(C)c2)c1	ALDH1A1 inh 8.9µM, HPGD inh 14µM
O=C(NCc1cccs1)C1CCC(CNS(=O)(=O)c2ccc(Br)s2)CC1 (stereo unspecified)	ALDH1A1 inh 2.8µM
O=C(Nc1ccc2c(c1)OCCO2)C1CCCN(S(=O)(=O)c2cccc3nsnc23)C1 (stereo unspecified)	PNC inhibitor -113
Cn1cc(-c2nc3cnc(Oc4ccccc4)nc3n(C)c2=O)c2ccccc21	IMPase Li inh 7.1µM (no result: HPGD inh, IMPase inh, PNC inhibitor, 12-hLO inh)
O/N=C1\CC/C(=N\O)c2nn(-c3ccccc3Cl)nc21	none
CCSc1nnnn1-c1ccccc1	ALDH1A1 inh inconclusive
C=CCc1cccc2cc(C(=O)Nc3ccc(F)cc3)c(=O)oc12	none (no result: IMPase inh)
CN1CCN(Cc2nc3cccc4c3c([n+]2[O-])-c2ccccc2-4)CC1	none (no result: IMPase inh, PNC inhibitor)
COc1ccc(-n2c(=O)c(-c3cn(C)c4ccccc34)nc3cnc(N4CCOCC4)nc32)cc1	ALDH1A1 inh inconclusive (no result: HPGD inh, IMPase inh, PNC inhibitor, 12-hLO inh)
O=C(C1CC1)N1CCc2cc(Br)cc(S(=O)(=O)NCc3ccco3)c21	ALDH1A1 inh 2µM
NCC(O)C1CCCCCCC1 (stereo unspecified)	none (no result: IMPase inh, PNC inhibitor, 12-hLO inh)
COc1ccc(CN(C)C(=O)CCl)cc1	ALDH1A1 inh 0.501µM (no result: HPGD inh, IMPase inh, PNC inhibitor, 12-hLO inh)
C=CCN=C1SC(CC)C(=O)N1S(=O)(=O)c1ccc(C)cc1 (stereo unspecified)	ALDH1A1 inh 6.31µM
O=C1Cc2ccccc2Sc2ccccc21	ALDH1A1 inh inconclusive, HPGD inh inconclusive
O=[N+]([O-])c1cc2c(cc1/C=N/n1c(-c3ccccn3)n[nH]c1=S)OCO2	ALDH1A1 inh 28.2µM, HPGD inh inconclusive, PNC inhibitor inconclusive (no result: IMPase inh)
Cc1cccc(N2C(=O)CC(Sc3nnc(C)s3)C2=O)c1 (stereo unspecified)	ALDH1A1 inh 2.8µM, HPGD inh 25µM
Cc1ccc(S(=O)(=O)N(C(=O)c2ccco2)c2cc3sc(=O)oc3c3ccccc23)cc1	ALDH1A1 inh 32µM, HPGD inh inconclusive, 12-hLO inh inconclusive (no result: IMPase inh)
COc1ccc(OC)c(S(=O)(=O)Nc2cc3c(C(C)=O)c(C)oc3c3ccccc23)c1	none (no result: ALDH1A1 inh, HPGD inh, PNC inhibitor, IMPase Li inh, 12-hLO inh)
Cc1cc(C)c(NC2=CC(=O)CC(C)(C)C2)c(C#N)c1	ALDH1A1 inh inconclusive, PNC inhibitor inconclusive
CNc1ccc(C2(O)C(=O)c3ccccc3C2=O)cc1	PNC inhibitor inconclusive (no result: IMPase inh)
O=C1CCCCCN1Cc1ccccc1	none
c1ccc(OCCSc2nnnn2-c2ccccc2)cc1	ALDH1A1 inh 22µM
COc1ccc(CN2C(=O)c3c(c(C)n(C)c3C)C2C(=O)NC2CCC(C)CC2)cc1 (stereo unspecified)	ALDH1A1 inh 0.794µM (no result: HPGD inh, IMPase inh, PNC inhibitor, 12-hLO inh)
COc1ccc(N2CCN(CC(O)COc3ccc(C(C)C)c(C)c3)CC2)cc1 (stereo unspecified)	none (no result: ALDH1A1 inh, HPGD inh, PNC inhibitor, IMPase Li inh, 12-hLO inh)
Cc1ccc(C)c(S(=O)(=O)N/N=C2/CCCc3ccccc32)c1	ALDH1A1 inh inconclusive
C/C=C/c1ccc(OCCCNC)c(OC)c1	ALDH1A1 inh 28µM
